PubChem BioAssay (Tox21)
Records with an inconclusive call do not appear. Entries that show only a call come without a potency. The source made the active and inactive calls. The call rests on the fitted dose curve; in most records, active means well fitted cell-killing curve with a large enough effect in the repeat runs; inconclusive means weak or mixed curves, or effect the other way; inactive means flat fitted curve, though single readings scatter.

Assay: qHTS RealTime-Glo MT Cell Viability Assay in HEK293 cells - 8 hour (AID 1224887); further: nearly all actives have a fitted effect of over 50% in size
Conditions: RealTime-Glo luminescence; series mostly up to 76.8 µM
Excerpt: U.S. Tox21 Program National Center for Advancing Translational Sciences [NCATS] NIH Chemical Genomics Center [NCGC] U.S. Environmental Protection Agency [EPA] National Institutes of Environmental Health Sciences [NIEHS] National Toxicology Program [NTP] U.S. Food and Drug Administration [FDA] Tox21 Assay Overview: Measure of cell viability is critical in the cell-base assay. Analysis of cell viability is necessary for the characterization of cell responses to cytotoxic drugs and environmental stress. A RealTime-Glo MT Cell Viability Assay to monitor cell viability in real time of continues cell culture during 40 hours of compound treatment was used to screen Tox21 10K library compounds in Hek293 cells. The RealTime-Glo MT Cell Viability Assay is a nonlytic, homogeneous, bioluminescent method to measure cell viability in real time using a simple, plate-based method. The assay involves adding NanoLuc luciferase and a cell-permeant prosubstrate to cells in culture. Viable cells reduce the proprietary prosubstrate to generate a substrate for NanoLuc luciferase. This substrate diffuses from cells into the surrounding culture medium, where it is rapidly used by the NanoLuc Enzyme to produce a luminescent signal. The signal correlates with the number of viable cells, making the assay well suited for cytotoxicity studies.
Tox21 Assay Protocol Summary: The mixture of Hek293 cell suspension and reagents were dispensed at 600cells/6 ul/well in 1536-well tissue culture treated black solid bottom plates using a Multidrop dispenser. After the assay plates were incubated at a 37 C/5% CO2 incubator for 5 hours, 23 nL of compounds dissolved in DMSO, positive and negative controls was transferred to the assay plate by a pintool work station. The plates were incubated at 37 C for 40 hours. The luminescence intensity were measured at 0h, 8h, 16h, 24h, 32h and 40h time points using ViewLux plate reader during compound treatment.
Potency means the concentration at half of the fitted maximal effect.

Structure (SMILES) | Potency
CC(O)C1CCCCC1 (stereo not given) | inactive
CC(=O)N(O)CCCCCNC(=O)CCC(=O)N(O)CCCCCNC(=O)CCC(=O)N(O)CCCCCN | inactive
CCCC(C)C | inactive
CCOc1cc(OCC)c(C(=O)CCC(=O)O)cc1OCC | inactive
CCC(C)N(C)C(=O)c1cc2ccccc2c(-c2ccccc2Cl)n1 (stereo not given) | inactive
OC(CCN1CCCCC1)(c1ccccc1)C1CCCCC1 (stereo not given) | inactive
CC(CN)CCCN (stereo not given) | inactive
O=C(CC(=O)c1ccccc1)c1ccccc1 | inactive
Cc1cccc(Oc2ccccc2)c1 | inactive
O=C1Nc2cc(Cl)ccc2Oc2ccccc21 | inactive
CN1CCN(C2=Nc3cc(Cl)ccc3Nc3ccccc32)CC1 | inactive
O=C(Cl)c1c(Cl)cccc1Cl | inactive
CCOc1nc2cccc(C(=O)O)c2n1Cc1ccc(-c2ccccc2-c2nn[nH]n2)cc1 | inactive
CC(=O)/C=C/C1C(C)=CCCC1(C)C (stereo not given) | inactive
Cc1ccc(C(=O)C(C)CN2CCCCC2)cc1 (stereo not given) | inactive
CCN1CCC[C@H]1CNC(=O)c1c(OC)ccc(Br)c1OC | inactive
COc1ccccc1OC(=O)Oc1ccccc1OC | inactive
O=CNc1ccccc1 | inactive
CCCCCC/C=C/C=O | inactive
CN1CCC(=C2c3ccccc3C=Cc3ccccc32)CC1 | inactive

Structure (SMILES) | Potency
O=S1(=O)N=C(O)c2ccccc21 | inactive
CCOC(=S)SSC(=S)OCC | inactive
CCCC[C@H]1CN(CC2CCOCC2)C(=O)OC12CCN(C1(C)CCN(C(=O)c3c(C)ncnc3C)CC1)CC2 | inactive
c1ccc(-c2nc[nH]c2-c2ccccc2)cc1 | inactive
CCCCCCCCN(C)C | inactive
O=C(O)C1CCC(C(=O)O)CC1 (stereo not given) | inactive
CCCCCCCCCCCCCCCC(=O)OC/C=C(C)/C=C/C=C(C)/C=C/C1=C(C)CCCC1(C)C | inactive
CNCC[C@@H](Oc1ccccc1C)c1ccccc1 | inactive
CC(C)c1ccc2c(C(C)C)cc(C(C)C)c(S(=O)(=O)O)c2c1 | inactive
CC(C)CCCCCCOC(=O)c1ccc(C(=O)OCCCCCCC(C)C)c(C(=O)OCCCCCCC(C)C)c1 | inactive
C=Cc1c(C)c2cc3[nH]c(cc4nc(cc5nc(cc1[nH]2)C(C)=C5CCC(=O)O)C(CCC(=O)O)=C4C)c(C)c3C=C | inactive
NC(N)=N/N=C/c1c(Cl)cccc1Cl | inactive
CCCCOC(O)CC (stereo not given) | inactive
CCCCOC(=O)c1ccccc1C(=O)OCC(CC)CCCC (stereo not given) | inactive
O=C(c1ccc(O)cc1)c1ccc(O)cc1 | inactive
CC(C)(C)c1cc(O)c(C(C)(C)C)cc1O | 15.5 µM (active)
SC1CCCC1 | inactive
CCCCc1cc2ccccc2c(OCCN(C)C)n1 | inactive
CCCCOc1ccc(CC(=O)NO)cc1 | 2.13 µM (active)
Cc1cc(NC(=O)C(=O)O)cc(C)c1Oc1ccc(O)c2c1CCC2 | inactive
